In PubChem BioAssay AID1259240 (Keith Lab, Institute of Cancer Science, University of …, 2017):
A number with no mark means an inactive call. Rule as the data show it: active = fold change mostly below about -2 (no sharp cut-off); inactive = mostly above about -1.8.

Assay: TERT promoter activity modulators, primary screen, cell-based, luciferase reporter, human (AID 1259240)
Settings: A2780 TERT promoter luciferase reporter, 16 h; at 20 µM, fold versus average of vehicle-only wells

Row | SMILES | fold change
1 | CCOC(=O)C1=C(CS(=O)(=O)c2ccc(C)cc2)NC(=O)NC1c1ccccc1 (stereo unspecified) | 1.64
2 | CCn1c(NCc2ccc(Cl)cc2)nc2ccccc21 | 1.05
3 | O=C(O)CN1C(=O)/C(=C\c2cn(Cc3ccc(F)cc3)c3ccccc23)SC1=S | -1.28
4 | Cc1nc2sc3c(NC4CCCCC4)ncnc3c2c2c1COC(C)(C)C2 | -1.55
5 | OCCOCCn1c(-c2ccccc2)nc(=S)c2c1CCCC2 | -1.03
6 | O=c1cc(-c2cc(Br)cc3c2OCOC3)oc2ccccc12 | -1.26
7 | Cc1cccc(-c2nc3s/c(=C\c4ccc(F)cc4)c(=O)n3n2)c1 | -1.54
8 | CCOC(=O)N1CCC(Nc2c(N3CCN(c4ccccc4)CC3)c(=O)c2=O)CC1 | -1.05
9 | O=C(CSc1nncc2ccccc12)Nc1ccccc1 | 1.07
10 | Cc1ccc(-c2n[nH]c3c2C(c2ccccn2)N(c2ccc(C(=O)O)cc2)C3=O)cc1 (stereo unspecified) | -1.91
11 | CCOCCCNc1nc2c(-c3ccccc3)nnn2c2ccccc12 | 1.12
12 | Cc1ccn(CN2CCN(Cn3ccc(C)n3)C2=S)n1 | 1.29
13 | CCCN(CCC)CCCNc1ccc2nncn2n1 | 1
14 | CSc1cccc(NC(=O)C2CCN(S(=O)(=O)c3ccc4c(c3)oc(=O)n4C)CC2)c1 | -1.36
15 | O=C(Cn1c(=O)oc2cc(S(=O)(=O)NC3CCCC3)ccc21)N1CCCC1 | -1.19
16 | COc1ccc(NC(=O)Nc2ccc3snnc3c2)cc1OC | 1.08
